Results filed as inconclusive are left out. Active and inactive are the calls of the source. Unless noted, calls follow the shape of the dose curve; as a rule, active = well fitted curve in the direction sought with a large enough effect; inconclusive = small, poorly fitted or top-dose-only effect, or another doubt; inactive = no such curve, though single readings can be large; an effect the other way counts as inactive or inconclusive. Where only a bound is given, the exact number is not on record here.

Assay [1] in a line: Cell Viability - BJ (AID 421; calls by dose curve;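 also: potency is read from the fitted curve at half-maximal effect; cells exposed to compound for 40 hours at 37 °C before readout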). The settings on record: BJ fibroblast viability, qHTS. The gist of the method:
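Normal human BJ foreskin fibroblasts, 1500/well in complete medium, treated 40 hr at 37 °C. Cellular ATP by CellTiter-Glo luminescence; normalized to DMSO and 100 uM tamoxifen, AC50 from Hill fit.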
On the technique in general: Quantitative high-throughput screening tests each substance at several concentrations.

A short description of assay [2]: Cell Viability - HepG2 (AID 433; calls by dose curve;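 also: potency is read from the fitted curve at half-maximal effect; potency for ATP loss meaning cytotoxicity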). As to conditions: qHTS. The gist of the method: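 Cytotoxicity read as ATP loss (CellTiter-Glo luminescence) after 40 hr compound exposure of HepG2, 1500 cells/well, 37 °C. AC50 by Hill equation; 0% set by DMSO, 100% inhibition by 100 uM tamoxifen.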
Assay [3] can be described thus: Cell Viability - MRC5 (AID 434; calls by dose curve;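 also: potency is read from the fitted curve at half-maximal effect; cells exposed to compound for 40 hours at 37 °C; potency reflects cytotoxicity seen as loss of intracellular ATP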). The settings on record: MRC5 lung fibroblast viability, qHTS. The gist of the method: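 Decrease in intracellular ATP, quantified by luciferase light output, reflects compound toxicity toward MRC5 cells exposed for 40 hr in complete culture medium. Concentration-response curves, scaled between DMSO and 100 uM tamoxifen, gave AC50 values.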

Assay [4] can be described thus: Cell Viability - HUV-EC-C (AID 542). Also: % is scaled to controls: 0 for no effect and ±100 for the full control effect; nearly all actives have a fitted effect of over 35% in size. A digest of the protocol:
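Concentration-dependent ATP loss in HUV-EC-C cells is the measure. Exposure lasts 40 hr at 37 °C; luminescence follows CellTiter-Glo addition, and Hill fits give AC50.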

Assay [5] in a line: Cellular Toxicity (caspase-3) Jurkat (AID 655).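 Also: cells exposed to compound for 16 h at 37 °C before reading.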 Also: potency is read from the fitted curve at half-maximal effect. As to conditions: Jurkat caspase-3 activation, luminescence; caspase-3 activation: at 92.2 µM (top of the series), DMSO = 0%, tamoxifen = 100%. The gist of the method: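 Luminescent Caspase-Glo 3/7 read-out (20 min, room temperature) after 16 h compound treatment at 37 C of 5000 Jurkat cells per well. AC50 derived by Hill-equation fitting, scaled between DMSO basal and 100 uM tamoxifen stimulation.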

Assay [6] is described as follows: Cellular Toxicity (caspase-3) H-4-II-E (AID 663).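 Also: cells exposed to compound for 16 hr before readout.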 As to conditions: Potency: caspase-3 activation. The gist of the method: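 Caspase 3/7 activation measured in H-4-II-E cells in complete culture medium after 16 hr treatment at 37 °C, using luciferase-coupled substrate readout; AC50 values come from Hill-equation fits of normalized concentration-response data.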

Assay [7] is described as follows: Cellular Toxicity (caspase-3) NIH 3T3 (AID 666).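 Also: caspase signal read after 16 h compound exposure.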 The gist of the method:
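Activity: caspase-3/7 induction, NIH 3T3 cells, 16 hr treatment at 37°C, luminescent Caspase-Glo detection; AC50 via Hill equation.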

Assay [8] has as its target Cytochrome P450 3A4 (Homo sapiens) (UniProt P08684). Nature of the assay: qHTS Assay for Inhibitors and Substrates of Cytochrome P450 3A4 (AID 884). Also: nearly all actives have a fitted effect of over 50% in size. Also: potency is read from the fitted curve at half-maximal effect. A digest of the protocol: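 Luminescent readout of luciferin produced by CYP3A4 (20 nM) dealkylation of Luciferin-PPXE, 25 uM (its KM). NADPH-driven reaction ran 60 min at RT after 10 min compound preincubation; data scaled to 57 uM ketoconazole as 100% inhibition.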

Assay [9] in a line: MultiTox-Fluor Cytotoxicity Assay - LYMP1-001 - Dead Cells (AID 946). Also: potency is read from the fitted curve at half-maximal effect. A digest of the protocol:
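LYMP1-001 lymphoblastoid cells (2500/well) treated 16 h at 37 C. Dead-cell protease cleavage of bis-AAF-R110 read at Ex/Em 485/520. Normalized to DMSO and 15 uM tetraoctylammonium bromide; AC50 from Hill fits.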

Assay [10] in a line: Cell Viability - LYMP1-002 - Assay at 16 hr (AID 948).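 Also: 0% = DMSO alone and full effect = 92 µM tetraoctylammonium bromide.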 The gist of the method: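 ATP luminescence (CellTiter-Glo) was measured after 16 hr compound exposure at 37 C of 2500 lymphoblastoid LYMP1-002 cells per well. Concentration-response curves were fitted with the Hill equation to give AC50.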
Assay [11] can be described thus: MultiTox-Fluor Cytotoxicity Assay - LYMP1-002 - Live Cells (AID 955). Also: % is scaled to controls: 0 for no effect and ±100 for the full control effect. A digest of the protocol: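 In this qHTS viability format, lymphoblastoid cells (LYMP1-002, human) received compound for 16 hr at 37 C. Fluorogenic GF-AFC cleavage by viable cells was detected at 405/510 nm after 1 h at room temperature.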
Assay [12] can be described thus: MultiTox-Fluor Cytotoxicity Assay - LYMP1-002 - Dead Cells (AID 960). Also: nearly all actives have a fitted effect of over 60% in size. Also: potency is read from the fitted curve at half-maximal effect. The gist of the method: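 Concentration-dependent increases in membrane-leaked protease activity are quantified in LYMP1-002 cells after 16 hr treatment; values are normalized against DMSO and tetraoctylammonium bromide (15 uM) controls and AC50 derived by Hill modeling.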
Assay [13] is described as follows: MultiTox-Fluor Cytotoxicity Assay - LYMP1-003 - Dead Cells (AID 961). Also: nearly all actives have a fitted effect of over 70% in size. Also: potency is read from the fitted curve at half-maximal effect. The gist of the method: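 LYMP1-003 human lymphoblastoid cells (2500/well) exposed to compound 16 h at 37 C in complete medium; dead-cell protease read with bis-AAF-R110 fluorescence (Ex/Em 485/520) after 60 min at room temperature. Normalized to DMSO and 15 uM tetraoctylammonium bromide; AC50 from Hill fit.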

Assay [14] can be described thus: MultiTox-Fluor Cytotoxicity Assay - LYMP1-003 - Live Cells (AID 962).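 Also: 0% = DMSO only and full loss = 92 µM tetraoctylammonium bromide; cytotoxic hits lower the live-cell protease signal.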 The gist of the method: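 Human lymphoblastoid line LYMP1-003 in complete culture medium, treated 16 hr with titrated compounds. Viable cells quantified via cell-permeant GF-AFC substrate fluorescence; AC50 derived by Hill fitting.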
Assay [15] is described as follows: Cell Viability - LYMP2-018 (AID 985).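 Also: compound exposure lasted 24 hr at 37 °C; plate controls were DMSO only for no effect and tetraoctylammonium bromide at 92 µM for full effect; nearly all actives have a fitted effect of over 50% in size.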 A digest of the protocol:
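In this qHTS viability assay, cells are treated for 24 hr and cellular ATP is quantified by luciferase-based luminescence, with tetraoctylammonium bromide as positive control.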

Assay [16] can be described thus: Cell Viability - LYMP1-002 - Assay at 24 hr (AID 993). Also: % is scaled to controls: 0 for no effect and ±100 for the full control effect. The gist of the method:
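Viability was judged from intracellular ATP using a luciferase read-out, following a 24-hour compound incubation at 37 C of lymphoblastoid cells seeded at 2500 per well. Concentration-response data were fitted to the Hill equation for AC50.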

Assay [17] is described as follows: qHTS assay for small molecule antagonists of retinoid X receptor alpha signaling (AID 588546; active = well fitted inhibition curve with a large enough effect in the signal ratio, with a control signal flat, not every such curve was filed as active; the % refers to the signal ratio;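 also: cells stimulated with 9-cis-retinoic acid as agonist; % is scaled to controls: 0 for no effect and ±100 for the full control effect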). As to conditions: HEK293T RXRa-UAS-bla, beta-lactamase ratio, antagonist mode; measured here: W530 green channel, cytotoxicity proxy. The gist of the method: (§1)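 Beta-lactamase reporter inhibition, read as CCF4 fluorescence ratio (ex 405, em 460/530 nm) after 2 h at RT. HEK293T UAS-bla cells, 2500/well, were stimulated with 9-cis-RA at 500 or 100 nM final alongside test compound for 18 h at 37 C.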

For assay [18], the target named is Retinoic acid receptor RXR-alpha (Homo sapiens) (UniProt P19793). The description is as above. The settings on record: HEK293T RXRa-UAS-bla, beta-lactamase ratio, antagonist mode. The gist of the method: as §1
Assay [19] can be described thus: qHTS assay for small molecule disruptors of the mitochondrial membrane potential - 5 hr assay (AID 651755; calls by dose curve; also: nearly all actives have a fitted effect of over 40% in size; also: potency is read from the fitted curve at half-maximal effect). The gist of the method: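 Seed HepG2 overnight, add compound, incubate 5 hr at 37C and 5% CO2, stain 30 min with Mito-MPS, then measure monomer (490/535 nm) and aggregate (540/590 nm) fluorescence.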
The nature of assay [20]: qHTS assay for cell viability of HEK293 cells (AID 743288). Also: % is scaled to controls: 0 for no effect and ±100 for the full control effect; nearly all actives have a fitted effect of over 50% in size. As to conditions: ATP luminescence (CellTiter-Glo), 18 h; max response: stronger effect = lower value. A digest of the protocol:
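Readout is luciferase-coupled ATP content (CellTiter-Glo luminescence, 30 min room temperature) as a measure of metabolically competent cells. Parental HEK293 cells were plated 5 h or more before compound addition, then treated 18 h at 37 C.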

Cytochrome P450 3A4 (Homo sapiens), sequence (P08684 whole entry, looked up): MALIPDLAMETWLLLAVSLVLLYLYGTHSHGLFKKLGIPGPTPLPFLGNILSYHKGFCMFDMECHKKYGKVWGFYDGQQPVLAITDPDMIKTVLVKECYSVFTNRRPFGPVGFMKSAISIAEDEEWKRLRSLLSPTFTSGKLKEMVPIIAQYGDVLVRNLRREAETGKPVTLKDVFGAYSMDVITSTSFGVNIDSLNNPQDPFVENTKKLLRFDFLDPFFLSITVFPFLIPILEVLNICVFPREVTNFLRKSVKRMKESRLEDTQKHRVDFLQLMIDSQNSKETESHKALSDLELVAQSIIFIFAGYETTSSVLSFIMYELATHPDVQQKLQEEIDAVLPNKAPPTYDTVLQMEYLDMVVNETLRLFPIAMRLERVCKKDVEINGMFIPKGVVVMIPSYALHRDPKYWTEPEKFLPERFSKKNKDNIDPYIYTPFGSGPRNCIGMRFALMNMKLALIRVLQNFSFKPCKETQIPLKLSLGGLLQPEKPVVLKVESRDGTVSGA
Retinoic acid receptor RXR-alpha (Homo sapiens), sequence (P19793 whole entry, looked up): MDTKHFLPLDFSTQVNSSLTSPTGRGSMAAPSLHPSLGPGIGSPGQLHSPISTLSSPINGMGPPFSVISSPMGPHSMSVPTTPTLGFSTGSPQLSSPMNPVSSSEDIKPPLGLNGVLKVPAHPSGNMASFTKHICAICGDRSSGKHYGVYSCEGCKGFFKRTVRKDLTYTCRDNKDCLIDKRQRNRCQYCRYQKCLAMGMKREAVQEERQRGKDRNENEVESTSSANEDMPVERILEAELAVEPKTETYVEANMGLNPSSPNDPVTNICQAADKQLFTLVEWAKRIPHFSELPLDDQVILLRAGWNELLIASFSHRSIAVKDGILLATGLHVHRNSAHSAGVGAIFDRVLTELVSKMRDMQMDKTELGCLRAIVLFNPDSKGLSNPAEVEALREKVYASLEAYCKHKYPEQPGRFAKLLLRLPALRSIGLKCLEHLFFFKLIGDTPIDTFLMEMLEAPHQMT

Regarding `O=c1[nH]ncc2ccccc12`, the Potency in assay [1], in assay [2] and in assay [3] was > 92 µM (inactive) each time. Further, the Potency result in assay [4], in assay [5], in assay [6], in assay [8], in [9] and in assay [10] was “inactive” in each case. Besides, the Potency result in assay [12], in [13], in assay [14], in assay [15], in assay [16] and in [19] was “inactive” in each case. For the same compound, the result in assay [7] and in assay [11] was inactive. Also, the figures for the max response in [17], in [18] and in assay [20] were -5.72%, 13% (inactive) and 0.756% (inactive), respectively.

With `CCOc1ccc2nc(N)sc2c1`, the Potency in assay [1], in [2] and in [3] was > 92 µM (inactive) throughout. The Potency entry in [4], in assay [5], in assay [6], in assay [9], in assay [10] and in assay [12] was “inactive” throughout. The Potency entry in assay [13], in assay [14], in [15] and in [16] was “inactive” throughout. Further, the result in assay [7] and in assay [11] was inactive. Moreover, the max response in assay [17] is -8.45%; in assay [18] it was -7.66% (inactive); in [20] it was -4.83% (inactive).

Take `Nc1ccc(N=Nc2ccccc2)c(N)c1`: the Potency in assay [1] was > 92 µM (inactive); in [2] it was > 92 µM (inactive); in assay [3], > 92 µM (inactive); in [8], 12.6 µM (active); in [19] it was 10.6 µM (active). The Potency result in assay [5], in [6], in assay [9], in assay [10], in [12] and in assay [13] was “inactive” throughout. Also, the Potency entry in assay [14], in [15] and in [16] was “inactive” throughout. In addition, the outcome in assay [11] was inactive. Besides, the max response in assay [17] is -9.61%; in [18], -15% (inactive); in [20] it was -22.9% (inactive).

As to `CCN(CC)c1ccc2c(C)cc(=O)oc2c1`, the Potency in [1], in assay [2] and in assay [3] was > 92 µM (inactive) each time. In addition, the Potency result in assay [4], in assay [5], in [6], in assay [9], in [10] and in [13] was “inactive” throughout. In addition, the Potency result in [14], in assay [15] and in assay [16] was “inactive” each time. Moreover, the call in [7] was inactive. Also, in assay [20], the max response is -1.15% (inactive).

Consider `O=[N+]([O-])c1cc(Cl)c(Cl)c(Cl)c1Cl`, for which the Potency is > 92 µM (inactive) in assay [1]; > 92 µM (inactive) in assay [2]; > 92 µM (inactive) in [3]; 25.1 µM (active) in [9]; 25.1 µM (active) in assay [12]; 50.1 µM (active) in assay [13]. Also, the Potency entry in assay [4], in assay [5], in assay [6], in assay [8], in [10] and in assay [14] was “inactive” throughout. The Potency result in assay [16] and in [19] was “inactive” in each case. Besides, the result in assay [11] was inactive. Besides, the max response in assay [17] was 11.9%; in [18], -21.8% (inactive); in assay [20] it was -2.48% (inactive).

`Nc1ccccc1O`: the Potency in [1] was > 92 µM (inactive); in assay [2], > 92 µM (inactive); in assay [3], > 92 µM (inactive); in [5], 25.1 µM (active); in assay [13], 10 µM (active); in assay [19] it was 23.7 µM (active). Also, the Potency entry in assay [4], in assay [6], in [8], in assay [9], in [10] and in assay [12] was “inactive” in each case. Besides, the Potency entry in assay [15] and in [16] was “inactive” each time. Also, the result in assay [7] and in [11] was inactive. For the same compound, the max response in [17] was 21.2%; in assay [18], -7.25% (inactive); in assay [20], -3.09% (inactive).

As to `Oc1ccc2c(c1)OCO2`, the Potency in assay [1], in assay [2] and in assay [3] was > 92 µM (inactive) throughout. Besides, the Potency result in assay [4], in assay [5], in [6], in assay [9], in [10] and in [12] was “inactive” each time. Besides, the Potency entry in [13], in [14], in assay [15], in [16] and in assay [19] was “inactive” in each case. In addition, the compound was classed as inactive in assay [7] and in assay [11]. Also, the max response was 5.56% in [17], 10.9% (inactive) in [18] and 7.08% (inactive) in [20].

Turning to `Cc1cccnc1`, the Potency in [1], in assay [2] and in [3] was > 92 µM (inactive) in each case. Further, the Potency entry in assay [4], in assay [5], in [6], in assay [8], in [9] and in assay [10] was “inactive” throughout. Also, the Potency entry in assay [12], in assay [13], in assay [14], in assay [15], in assay [16] and in assay [19] was “inactive” throughout. Moreover, the compound was called inactive in assay [7] and in [11]. In addition, the max response in assay [17] was -1.12%; in assay [18] it was 7.72% (inactive); in [20] it was -8.35% (inactive).

For `c1ccc(CSCc2ccccc2)cc1`, the Potency in [1], in [2] and in assay [3] was > 92 µM (inactive) in each case. The Potency result in assay [4], in [5], in assay [6], in [8], in [9] and in assay [10] was “inactive” throughout. For the same compound, the Potency entry in [12], in assay [13], in [14], in [15], in assay [16] and in assay [19] was “inactive” throughout. The compound was classed as inactive in assay [7] and in assay [11]. The max response in assay [17] was -3.11%; in assay [18] it was 1.24% (inactive); in [20] it was 1.27% (inactive).

As for `C=C(C#N)C(=O)OCC`, the Potency in assay [1], in [2] and in assay [3] was > 92 µM (inactive) each time. The Potency result in assay [4], in [5], in assay [6], in [8], in assay [9] and in [10] was “inactive” each time. In addition, the Potency result in [12], in assay [13], in assay [14], in assay [15], in assay [16] and in assay [19] was “inactive” each time. In addition, the result in assay [7] and in assay [11] was inactive. The max response was -6.72% in [17], 9.58% (inactive) in assay [18] and -12.8% (inactive) in assay [20].

The values above are taken from PubChem BioAssay (NCATS).
